# Measurements: the supplement of paper PMC10849652
# About 7,900 targets were measured; listed, in parts, are those with a hit and a random draw of the rest. About 0.6% of all pairs of compound and target were hits. A number with no mark means an inactive call.
# Experiments:
# Test in all cases: log2 fold change, soluble protein after heating vs DMSO (PISA); higher = thermal stabilisation; K562 cells, 10 uM, 30 min; active = over 0.2 and 3.5 SD of the protein, either way, in both replicates (recomputed)
# ZW10 = ZW10 (UniProt O43264)
# Sequence of ZW10 (O43264 whole entry, looked up): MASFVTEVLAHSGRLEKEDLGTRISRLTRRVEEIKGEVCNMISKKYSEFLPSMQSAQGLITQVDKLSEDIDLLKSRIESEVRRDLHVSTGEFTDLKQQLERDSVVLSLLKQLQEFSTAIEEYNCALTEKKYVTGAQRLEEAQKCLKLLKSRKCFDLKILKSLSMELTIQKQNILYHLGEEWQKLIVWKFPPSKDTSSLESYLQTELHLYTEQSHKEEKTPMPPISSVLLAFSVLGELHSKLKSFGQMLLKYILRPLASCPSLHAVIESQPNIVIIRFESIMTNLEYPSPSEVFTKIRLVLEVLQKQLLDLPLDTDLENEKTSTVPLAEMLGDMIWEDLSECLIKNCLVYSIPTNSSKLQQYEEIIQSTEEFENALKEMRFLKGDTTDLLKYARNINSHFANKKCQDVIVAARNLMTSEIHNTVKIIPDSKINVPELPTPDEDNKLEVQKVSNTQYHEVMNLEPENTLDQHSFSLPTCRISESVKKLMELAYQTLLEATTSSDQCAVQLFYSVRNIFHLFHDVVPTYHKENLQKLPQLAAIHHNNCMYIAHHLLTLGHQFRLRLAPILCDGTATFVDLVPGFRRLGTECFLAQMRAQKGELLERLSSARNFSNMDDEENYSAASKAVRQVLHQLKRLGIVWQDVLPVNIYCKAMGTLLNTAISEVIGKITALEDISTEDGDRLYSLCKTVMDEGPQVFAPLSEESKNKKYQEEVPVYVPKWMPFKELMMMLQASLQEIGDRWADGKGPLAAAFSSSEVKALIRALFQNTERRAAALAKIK
# Outline: (§1)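 K562 cells at 2×10^6 cells/mL were treated with 10 μM compound for 30 min. Aliquots were heated for 3 min across 48°C-58°C, pooled, and extracted in PBS with 0.5% NP-40 at 4°C; soluble protein was the supernatant after 21,000xg for 90 min. Soluble protein was quantified by TMTpro 16plex LC-MS/MS with channel sums equalised, and reported as log2 fold change in thermal stability against DMSO controls, with values from duplicates.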
# ZWILCH = ZWILCH (UniProt Q9H900)
# Sequence of ZWILCH (Q9H900 whole entry, looked up): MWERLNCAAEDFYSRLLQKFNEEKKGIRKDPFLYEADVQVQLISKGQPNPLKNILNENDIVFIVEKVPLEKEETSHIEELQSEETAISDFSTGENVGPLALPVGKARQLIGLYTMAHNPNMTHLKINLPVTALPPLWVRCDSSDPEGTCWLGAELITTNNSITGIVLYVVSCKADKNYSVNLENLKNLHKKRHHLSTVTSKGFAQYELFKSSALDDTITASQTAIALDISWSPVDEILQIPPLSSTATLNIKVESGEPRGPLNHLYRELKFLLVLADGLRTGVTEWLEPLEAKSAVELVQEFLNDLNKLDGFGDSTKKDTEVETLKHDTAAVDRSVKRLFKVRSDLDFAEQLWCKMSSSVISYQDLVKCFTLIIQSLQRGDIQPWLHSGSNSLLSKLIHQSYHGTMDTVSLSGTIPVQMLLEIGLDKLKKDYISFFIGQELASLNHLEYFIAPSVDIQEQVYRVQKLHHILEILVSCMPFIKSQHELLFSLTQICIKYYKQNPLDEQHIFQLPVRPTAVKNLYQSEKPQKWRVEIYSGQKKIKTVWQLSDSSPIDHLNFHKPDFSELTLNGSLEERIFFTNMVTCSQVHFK
# Outline: as §1
# ZYG11B = ZYG11B (UniProt Q9C0D3)
# Sequence of ZYG11B (Q9C0D3 whole entry, looked up): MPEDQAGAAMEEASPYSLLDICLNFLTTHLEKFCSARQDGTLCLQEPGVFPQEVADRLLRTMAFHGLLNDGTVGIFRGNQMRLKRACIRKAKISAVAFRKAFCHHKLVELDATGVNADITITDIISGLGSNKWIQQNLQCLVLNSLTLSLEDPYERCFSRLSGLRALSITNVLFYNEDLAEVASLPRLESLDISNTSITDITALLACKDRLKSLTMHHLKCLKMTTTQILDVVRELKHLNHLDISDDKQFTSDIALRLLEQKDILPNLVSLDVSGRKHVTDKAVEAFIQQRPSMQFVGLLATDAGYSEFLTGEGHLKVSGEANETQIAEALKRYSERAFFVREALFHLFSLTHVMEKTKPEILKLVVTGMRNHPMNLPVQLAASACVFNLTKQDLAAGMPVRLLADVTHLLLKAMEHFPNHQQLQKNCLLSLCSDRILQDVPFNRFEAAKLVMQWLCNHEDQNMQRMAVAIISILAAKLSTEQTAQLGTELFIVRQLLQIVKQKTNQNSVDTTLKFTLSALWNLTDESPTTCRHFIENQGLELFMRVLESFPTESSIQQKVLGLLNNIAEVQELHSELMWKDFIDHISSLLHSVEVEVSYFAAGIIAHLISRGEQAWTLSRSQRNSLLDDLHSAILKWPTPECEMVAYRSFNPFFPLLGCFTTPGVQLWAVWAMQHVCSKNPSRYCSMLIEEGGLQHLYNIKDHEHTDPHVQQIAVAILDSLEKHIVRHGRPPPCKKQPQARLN
# Outline: as §1
Structure (SMILES),log2 fold change (ZW10),log2 fold change (ZWILCH),log2 fold change (ZYG11B)
C[C@@H]1COCCN1c1cc(C2(S(C)(=O)=O)CC2)nc(-c2cccc3[nH]ccc23)n1,-0.029,-0.04,-0.008
CC(=O)c1cnc2ccc(-c3cc(Cl)c(O)c(Cl)c3)nc2c1N[C@H]1CC[C@H](CN(C)C)CC1,0.011,0.004,0.004
COc1ccc(Cn2ccc3ccc(C(=O)NO)cc32)cc1,-0.004,0.019,0.052
CC[C@@H]1C(=O)N(C)c2cnc(Nc3ccc(C(=O)NC4CCN(C)CC4)cc3OC)nc2N1C1CCCC1,-0.197,-0.078,-0.031
O=C(Nc1nc2ccccc2n1CCN1CCOCC1)c1cccc([N+](=O)[O-])c1 [IRAK-1-4 Inhibitor I],-0.076,-0.042,0.044
COc1cc2ncnc(Nc3ccc(F)c(Cl)c3)c2cc1OCCCN1CCOCC1 [gefitinib],0.135,0.125,0.042
CN(CCOc1ccc(C[C@@H]2SC(=O)NC2=O)cc1)c1ccccn1 (racemic) [rosiglitazone],0.066,0.018,-0.055
Fc1ccc(Cl)cc1-c1nc(Nc2ccncc2)c2nccnc2n1,-0.04,-0.013,0.013
C=CC(=O)N1CCC[C@@H](n2nc(-c3ccc(Oc4ccccc4)cc3)c3c(N)ncnc32)C1 [ibrutinib],-0.007,-0.014,0.022
Cn1c2cc(S(C)=O)sc2c2cnn(Cc3cccc(N)c3)c(=O)c21 (stereo not given),0.115,-0.04,-0.053
CN(C)CC(=O)Nc1ccc2[nH]c(=O)c3ccccc3c2c1,0.013,0.051,-0.003
Cc1ccc(NC(=O)c2cccc(C(C)(C)C#N)c2)cc1Nc1ccc2ncn(C)c(=O)c2c1,0.015,0,-0.006
O=C1NC(=O)C(c2cnc3ccccn23)=C1c1cn2c3c(cc(F)cc13)CN(C(=O)N1CCCCC1)CC2,0.054,0.051,0.019
O=C(CCCCCCNC(=O)c1cnc(N(c2ccccc2)c2ccccc2Cl)nc1)NO [citarinostat],0.033,0.104,-0.043
O=C1NC(=O)/C(=C\c2ccc3nccnc3c2)S1,-0.009,0.056,-0.084
Nc1ccccc1NC(=O)c1ccc(CNC(=O)OCc2cccnc2)cc1 [entinostat],0.063,0.002,0.013
Cc1ncc(-c2ccnc(Nc3ccc(S(C)(=O)=O)cc3)n2)n1C(C)C,0,0.071,0.037
C[C@@H](N)c1ccc(C(=O)Nc2ccnc3[nH]ccc23)cc1,0.129,0.014,-0.035
O=C(CCCCCCC(=O)Nc1ccccc1)NO [vorinostat],0.085,0.056,0.053
Oc1cc(-c2nc(-c3ccccc3)[nH]c2-c2ccncc2)ccc1Cl,-0.034,-0.002,0.015
CS(=O)(=O)N1CCN(Cc2cc3nc(-c4cccc5[nH]ncc45)nc(N4CCOCC4)c3s2)CC1 [pictilisib],0.005,-0.026,0.104
C/C(=N\NC(=O)c1cccc(S(=O)(=O)N2CCOCC2)c1)c1cc(Cl)ccc1O,0.075,0.038,0.006
CN1CCN(CCOc2cc(OC3CCOCC3)c3c(Nc4c(Cl)ccc5c4OCO5)ncnc3c2)CC1 [saracatinib],-0.031,-0.012,-0.051
O=C(O)c1ccc2c(c1)nc(Nc1cccc(Cl)c1)c1ccncc12 [silmitasertib],0.083,0.059,0
Cc1ccc(Sc2cncc3sc(C(N)=O)cc23)cc1,0.018,-0.068,-0.028

Structure (SMILES),log2 fold change (ZW10),log2 fold change (ZWILCH),log2 fold change (ZYG11B)
CC(C)(C)Cn1c(N)nc2ccc(-c3[nH]c(C(C)(C)C)nc3-c3ccc(F)cc3)nc21 [ralimetinib],0.032,0.049,-0.046
CN1CCN(c2nc(C3=C(c4c[nH]c5ccccc45)C(=O)NC3=O)c3ccccc3n2)CC1 [sotrastaurin],-0.089,-0.059,0.026
Cn1cc(-c2ccc3c(c2)CCN3C(=O)Cc2cccc(C(F)(F)F)c2)c2c(N)ncnc21,-0.076,-0.057,0.063
Cc1cccc(CC(=O)N2CCc3c2ccc(-c2cn(C)c4ncnc(N)c24)c3F)n1,0.034,0.027,-0.031
CCN(CCCOc1ccc2c(Nc3cc(CC(=O)Nc4cccc(F)c4)[nH]n3)ncnc2c1)CCOP(=O)(O)O [barasertib],0.055,0.064,0.044
NC1(c2ccc(-c3nc4ccn5c(=O)[nH]nc5c4cc3-c3ccccc3)cc2)CCC1,-0.141,-0.097,-0.087
NC(=O)Nc1cc(-c2cccc(F)c2)sc1C(=O)N[C@H]1CCCNC1,-0.021,0,-0.033
c1cn2cc(-c3ccc4cn[nH]c4c3)nc(Nc3ccc(N4CCOCC4)cc3)c2n1 [entospletinib],0.063,0.022,0.068
COc1cc2nc(-c3cc(F)ccc3O)nc(N[C@@H]3CNC[C@H]3C(C)(C)O)c2cc1OC,0.041,0.03,0.034
CN1CC[C@H](c2c(O)cc(O)c3c(=O)cc(-c4ccccc4Cl)oc23)[C@H](O)C1 [alvocidib],-0.02,-0.034,-0.055
CNC(=O)c1ccc(Nc2ncc(C(F)(F)F)c(NCc3nccnc3N(C)S(C)(=O)=O)n2)cc1 [defactinib],-0.083,-0.007,-0.058
CC(C)c1cnn2c(NCc3ccccc3)cc(NCCCCCCN)nc12,-0.213,-0.107,0.058
Cc1cc(Nc2cc(CN3CCOCC3)c3nc(C)c(Cc4ccc(Cl)cc4F)n3n2)n[nH]1 [gandotinib],-0.108,-0.12,0.093
Cc1cn(-c2cc(NC(=O)c3ccc(C)c(Nc4nccc(-c5cccnc5)n4)c3)cc(C(F)(F)F)c2)cn1 [nilotinib],-0.088,-0.047,0.025
COc1cc(Nc2ncc3c(n2)-c2ccc(Cl)cc2C(c2c(F)cccc2OC)=NC3)ccc1C(=O)O [alisertib],0.031,-0.024,-0.155
Cc1nc(Nc2ncc(C(=O)Nc3c(C)cccc3Cl)s2)cc(N2CCN(CCO)CC2)n1 [dasatinib],-0.124,-0.05,-0.017
CNc1nc(-c2ccc3c(N)n[nH]c3c2)cc(N2C[C@@H](C(=O)NC3CCCCC3)CC[C@H]2C)n1,0.009,-0.037,0.002
Cn1cc(-c2ccc3nnc(C(F)(F)c4ccc5ncccc5c4)n3n2)cn1,-0.069,-0.069,0
Cc1ccc(NC(=O)c2ccc(CN3CC[C@H](N(C)C)C3)c(C(F)(F)F)c2)cc1Nc1nccc(-c2cncnc2)n1 [bafetinib],0.003,-0.031,-0.272 (active)
CC[C@@H]1C(=O)N(C)c2cnc(Nc3ccc(C(=O)N[C@H]4CC[C@H](N5CCN(CC6CC6)CC5)CC4)cc3OC)nc2N1C(C)C [volasertib],-0.399 (active),-0.266 (active),0.002
COc1cccc2cc(-c3nc([C@H]4CC[C@H](C(=O)O)CC4)n4ncnc(N)c34)[nH]c12,-0.051,-0.041,0.02
CNCc1ccc(-c2[nH]c3cc(F)cc4c3c2CCNC4=O)cc1 [rucaparib],0.128,-0.051,0.061
NC(=O)c1ccc2nc(-c3ccc(Oc4ccc(Cl)cc4)cc3)[nH]c2c1,-0.005,-0.028,0
CCCc1cc(C)[nH]c(=O)c1CNC(=O)c1cc(-c2ccnc(N3CCN(C)CC3)c2)cc2c1cnn2C(C)C,0.072,0.004,0.1
Cc1ccc(NC(=O)c2cccc(N(C)C)c2)cc1NC(=O)c1ccc(O)cc1,-0.043,0.238,-0.018
